This note sets out measurements from paper PMC11006913.

Experiment in all cases: PBM; 200 nM protein, PBS
Holding throughout (conditions): dsDNA, one strand shown

In assay [1] the target is HESX1 (Homo sapiens, UniProt Q9UBX0 95-180, R165K).
Assay [2] has as its target SHOX (Homo sapiens, UniProt O15266 103-189).
In the next assay the target is ALX4 (Homo sapiens, UniProt Q9H161 200-286, Q225E).
The target of assay [3] is HESX1 (Homo sapiens, UniProt Q9UBX0 95-180).
A further assay addresses MSX2 (Homo sapiens, UniProt P35548 130-214, R199I).
Assay [4] concerns the target ALX1 (Homo sapiens, UniProt Q15699 118-204, L144V).
Assay [5] concerns the target ALX3 (Homo sapiens, UniProt O95076 139-225, N203Q).
In assay [6] the target is SHOX (Homo sapiens, UniProt O15266 103-189, R173C).
Chain of SHOX (Homo sapiens, UniProt O15266 103-189, R173C) (O15266 103-189 R173C): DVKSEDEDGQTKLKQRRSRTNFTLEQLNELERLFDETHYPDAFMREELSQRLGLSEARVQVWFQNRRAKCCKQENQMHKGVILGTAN
For assay [7], the target named is ALX1 (Homo sapiens, UniProt Q15699 118-204, L144R).
Chain of ALX1 (Homo sapiens, UniProt Q15699 118-204, L144R) (Q15699 118-204 L144R): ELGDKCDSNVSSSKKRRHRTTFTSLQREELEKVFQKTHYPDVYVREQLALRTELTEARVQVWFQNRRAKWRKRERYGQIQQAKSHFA
Assay [8] deals with ALX3 (Homo sapiens, UniProt O95076 139-225).
Chain of ALX3 (Homo sapiens, UniProt O95076 139-225) (O95076 139-225): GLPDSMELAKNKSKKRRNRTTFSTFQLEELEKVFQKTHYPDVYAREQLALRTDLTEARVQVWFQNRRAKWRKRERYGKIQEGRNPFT
In assay [9] the target is PROP1 (Homo sapiens, UniProt O75360 56-141).
Chain of PROP1 (Homo sapiens, UniProt O75360 56-141) (O75360 56-141): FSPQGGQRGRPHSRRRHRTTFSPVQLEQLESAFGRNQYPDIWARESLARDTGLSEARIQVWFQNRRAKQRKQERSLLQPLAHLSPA
Assay [10] addresses HESX1 (Homo sapiens, UniProt Q9UBX0 95-180, R109Q).
The target of assay [11] is PROP1 (Homo sapiens, UniProt O75360 56-141, R99H).
Chain of PROP1 (Homo sapiens, UniProt O75360 56-141, R99H) (O75360 56-141 R99H): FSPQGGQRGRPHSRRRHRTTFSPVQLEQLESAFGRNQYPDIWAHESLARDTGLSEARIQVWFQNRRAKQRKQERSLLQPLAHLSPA
For assay [12], the target named is ALX3 (Homo sapiens, UniProt O95076 139-225, L168Q).
Chain of ALX3 (Homo sapiens, UniProt O95076 139-225, L168Q) (O95076 139-225 L168Q): as the sequence (O95076 139-225) above, with L30Q counted along it
The target in assay [13] is HESX1 (Homo sapiens, UniProt Q9UBX0 95-180, P111T).
Chain of HESX1 (Homo sapiens, UniProt Q9UBX0 95-180, P111T) (Q9UBX0 95-180 P111T): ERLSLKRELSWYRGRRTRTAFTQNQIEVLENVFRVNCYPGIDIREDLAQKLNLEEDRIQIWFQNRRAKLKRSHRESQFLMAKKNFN
In assay [14] the target is ALX3 (Homo sapiens, UniProt O95076 139-225, L168V).
Chain of ALX3 (Homo sapiens, UniProt O95076 139-225, L168V) (O95076 139-225 L168V): as the sequence (O95076 139-225) above, with L30V counted along it
The target of assay [15] is PROP1 (Homo sapiens, UniProt O75360 56-141, F88S).
Chain of PROP1 (Homo sapiens, UniProt O75360 56-141, F88S) (O75360 56-141 F88S): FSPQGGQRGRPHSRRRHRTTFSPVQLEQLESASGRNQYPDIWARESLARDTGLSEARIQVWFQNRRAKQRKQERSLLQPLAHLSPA
Assay [16] addresses HESX1 (Homo sapiens, UniProt Q9UBX0 95-180, F115L).
In assay [17] the target is ALX1 (Homo sapiens, UniProt Q15699 118-204).
Chain of ALX1 (Homo sapiens, UniProt Q15699 118-204) (Q15699 118-204): as the sequence (Q15699 118-204 L144R) above, with R27L counted along it
Assay [18] concerns the target ALX3 (Homo sapiens, UniProt O95076 139-225, N203S).

Chain of HESX1 (Homo sapiens, UniProt Q9UBX0 95-180, R109Q) (Q9UBX0 95-180 R109Q): as the sequence (Q9UBX0 95-180 P111T) above, with R15Q, T17P counted along it
Chain of ALX3 (Homo sapiens, UniProt O95076 139-225, N203Q) (O95076 139-225 N203Q): as the sequence (O95076 139-225) above, with N65Q counted along it
Chain of ALX4 (Q9H161 200-286 Q225E): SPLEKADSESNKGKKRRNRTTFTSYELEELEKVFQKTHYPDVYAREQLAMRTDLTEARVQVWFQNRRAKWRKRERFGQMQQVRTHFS
Chain of HESX1 (Homo sapiens, UniProt Q9UBX0 95-180) (Q9UBX0 95-180): as the sequence (Q9UBX0 95-180 P111T) above, with T17P counted along it
Chain of SHOX (Homo sapiens, UniProt O15266 103-189) (O15266 103-189): as the sequence (O15266 103-189 R173C) above, with C71R counted along it
Chain of ALX1 (Homo sapiens, UniProt Q15699 118-204, L144V) (Q15699 118-204 L144V): as the sequence (Q15699 118-204 L144R) above, with R27V counted along it
Chain of MSX2 (P35548 130-214 R199I): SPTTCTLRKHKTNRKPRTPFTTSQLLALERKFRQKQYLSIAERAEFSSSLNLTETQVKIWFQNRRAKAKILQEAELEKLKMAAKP
Chain of HESX1 (Homo sapiens, UniProt Q9UBX0 95-180, F115L) (Q9UBX0 95-180 F115L): as the sequence (Q9UBX0 95-180 P111T) above, with T17P, F21L counted along it
Chain of ALX3 (Homo sapiens, UniProt O95076 139-225, N203S) (O95076 139-225 N203S): as the sequence (O95076 139-225) above, with N65S counted along it
Chain of HESX1 (Homo sapiens, UniProt Q9UBX0 95-180, R165K) (Q9UBX0 95-180 R165K): as the sequence (Q9UBX0 95-180 P111T) above, with T17P, R71K counted along it

Turning to TAATTAAA, the binding signal in the assay with HESX1 [1] is 13.1 upbm affinity estimate (log intensity, higher = more binding, comparable within an allelic series); with SHOX [2], 12.8 upbm affinity estimate (log intensity, higher = more binding, comparable within an allelic series); with ALX4, 14.1 upbm affinity estimate (log intensity, higher = more binding, comparable within an allelic series); with HESX1 [3], 13.1 upbm affinity estimate (log intensity, higher = more binding, comparable within an allelic series); in the assay with MSX2, 12.9 upbm affinity estimate (log intensity, higher = more binding, comparable within an allelic series); with ALX1 [4], 11.9 upbm affinity estimate (log intensity, higher = more binding, comparable within an allelic series). Further, the binding signal with ALX3 [5] was 8.59 upbm affinity estimate (log intensity, higher = more binding, comparable within an allelic series); in the assay with SHOX [6], 10.6 upbm affinity estimate (log intensity, higher = more binding, comparable within an allelic series); in the assay with ALX1 [7] it was 11.6 upbm affinity estimate (log intensity, higher = more binding, comparable within an allelic series); with ALX3 [8], 12.8 upbm affinity estimate (log intensity, higher = more binding, comparable within an allelic series); in the assay with PROP1 [9], 11.9 upbm affinity estimate (log intensity, higher = more binding, comparable within an allelic series); with HESX1 [10] it was 10 upbm affinity estimate (log intensity, higher = more binding, comparable within an allelic series). Further, the binding signal with PROP1 [11] is 11.9 upbm affinity estimate (log intensity, higher = more binding, comparable within an allelic series); with ALX3 [12] it was 11.3 upbm affinity estimate (log intensity, higher = more binding, comparable within an allelic series); in the assay with HESX1 [13], 12.1 upbm affinity estimate (log intensity, higher = more binding, comparable within an allelic series); with ALX3 [14], 11.1 upbm affinity estimate (log intensity, higher = more binding, comparable within an allelic series); in the assay with PROP1 [15] it was 8.07 upbm affinity estimate (log intensity, higher = more binding, comparable within an allelic series); in the assay with HESX1 [16] it was 8.41 upbm affinity estimate (log intensity, higher = more binding, comparable within an allelic series). For the same sequence, the binding signal was 12.6 upbm affinity estimate (log intensity, higher = more binding, comparable within an allelic series) in the assay with ALX1 [17] and 8.72 upbm affinity estimate (log intensity, higher = more binding, comparable within an allelic series) with ALX3 [18].

Regarding GCAATTAA, the binding signal with HESX1 [1] is 12.6 upbm affinity estimate (log intensity, higher = more binding, comparable within an allelic series); with SHOX [2], 12.1 upbm affinity estimate (log intensity, higher = more binding, comparable within an allelic series); in the assay with ALX4, 13.3 upbm affinity estimate (log intensity, higher = more binding, comparable within an allelic series); with HESX1 [3], 12.7 upbm affinity estimate (log intensity, higher = more binding, comparable within an allelic series); with MSX2, 13.2 upbm affinity estimate (log intensity, higher = more binding, comparable within an allelic series); with ALX1 [4], 11.6 upbm affinity estimate (log intensity, higher = more binding, comparable within an allelic series). In addition, the binding signal in the assay with ALX3 [5] is 8.37 upbm affinity estimate (log intensity, higher = more binding, comparable within an allelic series); with SHOX [6], 9.65 upbm affinity estimate (log intensity, higher = more binding, comparable within an allelic series); in the assay with ALX1 [7], 11.3 upbm affinity estimate (log intensity, higher = more binding, comparable within an allelic series); in the assay with ALX3 [8], 12.4 upbm affinity estimate (log intensity, higher = more binding, comparable within an allelic series); in the assay with PROP1 [9], 11.5 upbm affinity estimate (log intensity, higher = more binding, comparable within an allelic series); with HESX1 [10], 9.34 upbm affinity estimate (log intensity, higher = more binding, comparable within an allelic series). Also, the binding signal was 11.6 upbm affinity estimate (log intensity, higher = more binding, comparable within an allelic series) in the assay with PROP1 [11]; 10.7 upbm affinity estimate (log intensity, higher = more binding, comparable within an allelic series) with ALX3 [12]; 11.2 upbm affinity estimate (log intensity, higher = more binding, comparable within an allelic series) in the assay with HESX1 [13]; 10.2 upbm affinity estimate (log intensity, higher = more binding, comparable within an allelic series) with ALX3 [14]; 7.72 upbm affinity estimate (log intensity, higher = more binding, comparable within an allelic series) with PROP1 [15]; 7.72 upbm affinity estimate (log intensity, higher = more binding, comparable within an allelic series) in the assay with HESX1 [16]. Also, the binding signal with ALX1 [17] is 12.2 upbm affinity estimate (log intensity, higher = more binding, comparable within an allelic series); with ALX3 [18], 8.51 upbm affinity estimate (log intensity, higher = more binding, comparable within an allelic series).

For CTAATTAA, the binding signal with HESX1 [1] is 13.8 upbm affinity estimate (log intensity, higher = more binding, comparable within an allelic series); with SHOX [2] it was 13.4 upbm affinity estimate (log intensity, higher = more binding, comparable within an allelic series); with ALX4, 14.4 upbm affinity estimate (log intensity, higher = more binding, comparable within an allelic series); in the assay with HESX1 [3] it was 13.6 upbm affinity estimate (log intensity, higher = more binding, comparable within an allelic series); in the assay with MSX2, 13.3 upbm affinity estimate (log intensity, higher = more binding, comparable within an allelic series); in the assay with ALX1 [4], 12.3 upbm affinity estimate (log intensity, higher = more binding, comparable within an allelic series). Further, the binding signal with ALX3 [5] is 8.64 upbm affinity estimate (log intensity, higher = more binding, comparable within an allelic series); with SHOX [6], 11.1 upbm affinity estimate (log intensity, higher = more binding, comparable within an allelic series); with ALX1 [7], 11.9 upbm affinity estimate (log intensity, higher = more binding, comparable within an allelic series); with ALX3 [8], 12.9 upbm affinity estimate (log intensity, higher = more binding, comparable within an allelic series); with PROP1 [9] it was 12.2 upbm affinity estimate (log intensity, higher = more binding, comparable within an allelic series); with HESX1 [10] it was 11.2 upbm affinity estimate (log intensity, higher = more binding, comparable within an allelic series). Besides, the binding signal with PROP1 [11] is 12.4 upbm affinity estimate (log intensity, higher = more binding, comparable within an allelic series); with ALX3 [12], 11.6 upbm affinity estimate (log intensity, higher = more binding, comparable within an allelic series); with HESX1 [13], 12.6 upbm affinity estimate (log intensity, higher = more binding, comparable within an allelic series); in the assay with ALX3 [14] it was 11.4 upbm affinity estimate (log intensity, higher = more binding, comparable within an allelic series); in the assay with PROP1 [15], 8.3 upbm affinity estimate (log intensity, higher = more binding, comparable within an allelic series); with HESX1 [16] it was 8.61 upbm affinity estimate (log intensity, higher = more binding, comparable within an allelic series). In addition, the binding signal with ALX1 [17] was 12.9 upbm affinity estimate (log intensity, higher = more binding, comparable within an allelic series); in the assay with ALX3 [18], 8.84 upbm affinity estimate (log intensity, higher = more binding, comparable within an allelic series).

Take TAATTATA: the binding signal was 12.8 upbm affinity estimate (log intensity, higher = more binding, comparable within an allelic series) in the assay with HESX1 [1]; 12.3 upbm affinity estimate (log intensity, higher = more binding, comparable within an allelic series) with SHOX [2]; 13.9 upbm affinity estimate (log intensity, higher = more binding, comparable within an allelic series) in the assay with ALX4; 12.9 upbm affinity estimate (log intensity, higher = more binding, comparable within an allelic series) with HESX1 [3]; 13 upbm affinity estimate (log intensity, higher = more binding, comparable within an allelic series) in the assay with MSX2; 12 upbm affinity estimate (log intensity, higher = more binding, comparable within an allelic series) with ALX1 [4]. Moreover, the binding signal in the assay with ALX3 [5] was 8.6 upbm affinity estimate (log intensity, higher = more binding, comparable within an allelic series); in the assay with SHOX [6] it was 9.85 upbm affinity estimate (log intensity, higher = more binding, comparable within an allelic series); with ALX1 [7], 11.6 upbm affinity estimate (log intensity, higher = more binding, comparable within an allelic series); with ALX3 [8] it was 12.8 upbm affinity estimate (log intensity, higher = more binding, comparable within an allelic series); with PROP1 [9], 11.7 upbm affinity estimate (log intensity, higher = more binding, comparable within an allelic series); with HESX1 [10] it was 9.16 upbm affinity estimate (log intensity, higher = more binding, comparable within an allelic series). For the same sequence, the binding signal with PROP1 [11] was 11.7 upbm affinity estimate (log intensity, higher = more binding, comparable within an allelic series); with ALX3 [12], 10.9 upbm affinity estimate (log intensity, higher = more binding, comparable within an allelic series); with HESX1 [13], 11.5 upbm affinity estimate (log intensity, higher = more binding, comparable within an allelic series); with ALX3 [14] it was 10.6 upbm affinity estimate (log intensity, higher = more binding, comparable within an allelic series); in the assay with PROP1 [15], 8.03 upbm affinity estimate (log intensity, higher = more binding, comparable within an allelic series); with HESX1 [16], 8.06 upbm affinity estimate (log intensity, higher = more binding, comparable within an allelic series). In addition, the binding signal in the assay with ALX1 [17] is 12.7 upbm affinity estimate (log intensity, higher = more binding, comparable within an allelic series); with ALX3 [18], 8.74 upbm affinity estimate (log intensity, higher = more binding, comparable within an allelic series).
